Test results from PubChem BioAssay AID602123 (The Scripps Research Institute Molecular Screening Center, 2011).
Hit rate of the full screen: of about 360,000 compounds, about 1,500 (0.42%) were called active. Cut-off read from the data, not from the text of the source: active = inhibition above about 13% (passing the limit was not always enough); inactive = the rest. The sample as a whole holds a higher share of actives than the screen did.

Each compound was assayed against Lon protease (Escherichia coli (strain K12)) (UniProt P0A9M0) (assay: E. coli eLon protease inhibition – biochemical, fluorescence polarization, primary screen (AID 602123;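 note: 0% = enzyme with probe and DMSO and 100% = no enzyme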)). Conditions: purified E. coli Lon protease, at 7.94 µM, active compounds read high.
Chain of Lon protease (Escherichia coli (strain K12)) (P0A9M0 whole entry, looked up): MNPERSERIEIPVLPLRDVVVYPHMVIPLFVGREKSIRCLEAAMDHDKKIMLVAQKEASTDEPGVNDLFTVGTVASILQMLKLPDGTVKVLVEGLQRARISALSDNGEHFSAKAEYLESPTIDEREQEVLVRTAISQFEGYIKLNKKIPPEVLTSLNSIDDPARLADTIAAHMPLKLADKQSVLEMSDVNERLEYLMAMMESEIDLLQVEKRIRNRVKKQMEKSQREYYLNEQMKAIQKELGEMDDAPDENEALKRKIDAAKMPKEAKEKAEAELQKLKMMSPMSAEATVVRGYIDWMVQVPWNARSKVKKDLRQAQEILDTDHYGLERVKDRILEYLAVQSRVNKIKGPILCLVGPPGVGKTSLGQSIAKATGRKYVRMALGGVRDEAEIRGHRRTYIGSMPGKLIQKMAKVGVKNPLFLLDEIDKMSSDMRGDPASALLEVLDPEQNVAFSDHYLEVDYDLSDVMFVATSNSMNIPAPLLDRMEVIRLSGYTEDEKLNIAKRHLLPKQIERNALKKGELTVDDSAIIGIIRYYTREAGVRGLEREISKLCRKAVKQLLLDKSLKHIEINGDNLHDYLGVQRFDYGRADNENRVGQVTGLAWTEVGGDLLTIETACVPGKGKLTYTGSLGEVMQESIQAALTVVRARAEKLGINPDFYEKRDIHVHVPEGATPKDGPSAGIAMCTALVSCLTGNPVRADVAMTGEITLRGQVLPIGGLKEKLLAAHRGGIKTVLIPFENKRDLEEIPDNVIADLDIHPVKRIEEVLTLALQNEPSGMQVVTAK

inhibition, inactive:
O=C(Cc1ccc(S(=O)(=O)N2CCCC2)s1)NC1CCCCCC1 -1.79%, COc1c(C(=O)N2CCCC2)ccc2ccccc12 -2.3%, CC(C)Oc1ccc(/C=N/NC(=O)c2nnn(-c3nonc3N)c2CN(C)C2CCCCC2)cc1 1.38%, C[C@H](CO)N1C[C@H](C)[C@@H](CN(C)C(=O)c2cccc(F)c2)Oc2cc(-c3cncnc3)ccc2S1(=O)=O -3.93%, COC(=O)c1ccccc1N=NNc1ccc([N+](=O)[O-])cc1 -9.1%, O=C(CN1CCCSc2ccccc21)N1CCN(S(=O)(=O)c2ccccc2)CC1 4.26%, Cc1ccc(S(=O)(=O)CCC(=O)OCC(=O)N(C)Cc2ccccc2)cc1 5.85%, CC(C)NC(=O)N1Cc2cc(C(=O)NCC(F)(F)F)nc(-c3cccc(-c4cc5ccccc5o4)c3)c2[C@@H]1CCO 1.84%, COc1ccc(NC(=O)CC2C(=O)OCC3CCCCN32)cc1Cl (stereo not drawn) 1.67%, Clc1ccc2c(c1)C1=C(C(c3ccncc3)O2)C(c2ccc(Br)cc2)n2ncnc2N1 (stereo not drawn) 0.69%, CC(C)(C)OC(=O)N1CCC(C(=O)NNC(=O)c2ccc(Cl)cc2Cl)CC1 -1.59%, CCN1C(=O)[C@H]2[C@@H](c3ccc(-c4ccc(OC)cc4)cc3)N[C@@](Cc3ccccc3)(C(=O)OC)[C@H]2C1=O -4.73%, COC(=O)[C@]12CCCCC=C1N(CCC1=CCCCC1)C(=O)[C@H](CC(=O)NCC1CCCCC1)C2 -2.93%, O=S(=O)(NC1CCCCC1N1CCN(c2ccccc2F)CC1)c1ccccc1 (stereo not drawn) -9.13%, Cc1cc(Br)cn2c(Cc3cccc(F)c3)c(-c3cccc(Br)c3)nc12 -1.91%, COCCNC(=O)CN(Cc1ccco1)C(=O)CCC(=O)Nc1nccs1 -1.88%, CSc1ccccc1NC(=O)Cc1ccc(Br)cc1 3.49%, CCc1cc2c(=O)c(-c3nc4ccccc4n3C)c(CCCC(=O)O)oc2cc1OC(=O)C(C)(C)C -5.21%, CCN(CCNC(=O)C1=C(C)C(=O)OC12CCC(C)CC2)c1ccccc1 (stereo not drawn) 2.56%, Cc1cc(Br)ccc1NC(=O)CN(C)C(=O)CN1C(=O)NC2(CCCC2)C1=O -8.08%, Cc1ccc2nc(-c3ccco3)c(Cc3cccc(Cl)c3)n2c1 -7.22%, Cc1ccc(S(=O)(=O)N2CCC(C(=O)OCC(=O)N(C)c3ccccc3)CC2)cc1C -4.62%, COc1cc(OC)cc(C(=O)NNC(=O)Cc2cccs2)c1 -9.81%, COc1ccc(SCCN2CCN(CC(C)C)CCC2=O)cc1 8.99%, Cc1nn(CC(=O)Nc2ccc(C#N)cc2)c(C)c1[N+](=O)[O-] -15.5%, O=c1c2ccccc2nc2n1C(CSCc1cccc(C(F)(F)F)c1)CS2 (stereo not drawn) -0.91%, COc1ccc(CC(=O)NCc2nnc(SCC(=O)Nc3nccs3)n2C)cc1 -1.92%, CCOCCc1nn2c(=O)cc(CSCC(=O)Nc3cccc(C)c3C)nc2s1 4.06%, Cc1cccn2c(CNCC(C)Oc3cccnc3)c(C(=O)N3CCOCC3)nc12 (stereo not drawn) -6.22%, CCN1CCN(C2CCCCC2NS(=O)(=O)c2ccc(Cl)cc2)CC1 (stereo not drawn) -11.9%, CCOC(=O)c1cccc(NC(=O)C2CCCN(S(=O)(=O)c3cnc[nH]3)C2)c1 (stereo not drawn) -1.61%, CSc1nc(C)nc(C2CC2)c1C#N 5.92%, c1ccc(-c2ccc3c(c2)NC(C2Nc4cc(-c5ccccc5)ccc4O2)O3)cc1 (stereo not drawn) -3.71%, CNc1cnc(-c2cc(OC)c(OC)c(OC)c2)cn1 1.98%, COc1ccc(-c2ocnc2C(=O)Nc2ccc3c(c2)CCC3)cc1 11.4%, Cc1cccc(NC(=O)COC(=O)CCc2ccccc2)c1C -6.48%, CCOCCOCCC(C(=O)O)P(=O)(c1ccccc1)c1ccccc1 (stereo not drawn) 1.28%, CCOC(=O)C1CCN(Cc2c(C(=O)N3CCOCC3)nc3c(C)cccn23)CC1 -0.49%, NC(Cc1ccccc1)c1csc(Nc2cc(Oc3ccccc3)ncn2)n1 (stereo not drawn) -2.31%, COc1cc(NC(=O)Nc2ccc(C)cc2)cc([N+](=O)[O-])c1 -13%, COc1ccc(N2CCN(S(=O)(=O)CCNC(=O)C34CC5CC(CC(C5)C3)C4)CC2)cc1 -6.65%, CCOC(=O)C(C(=O)c1ccccc1)C(c1ccccc1)c1nccc2ccccc12 (stereo not drawn) -5.25%, O=C(OC1CCOC1=O)c1ccc(-c2nc3ccccc3s2)s1 (stereo not drawn) -3.38%, CCN1CCN(CC(=O)c2cc(OC)c(OC)c(OC)c2)CC1 7.78%, O=C(CNCCO)NC12CC3CC(CC(C3)C1)C2 1.03%, Cn1cc(CCC(=O)N2CCCC(C(=O)c3ccc(C(C)(C)C)cc3)C2)cn1 (stereo not drawn) -1.82%, CCC(=O)c1ccc(OCC(=O)N(CC)CC2COc3ccccc3O2)cc1 (stereo not drawn) 5.37%

inhibition, active:
CCCc1cc(=O)[nH]c(SCC(=O)N2CCN(S(=O)(=O)c3ccc(C)cc3C)CC2)n1 22.9%, Brc1ccc(C2=CC(c3ccco3)n3ncnc3N2)cc1 (stereo not drawn) 189%, O=C(COC(=O)Cn1cnc2ccccc21)Nc1cccc2c1C(=O)c1ccccc1C2=O 49.2%, COc1ccc(S(=O)(=O)N2CCOCC2)cc1NC(=O)Cc1c(F)cccc1Cl 20.4%, O=C1C=C(NCCNc2c(F)c(F)c(CO)c(F)c2F)CCC1 16.1%, O=S(=O)([N-]c1nc2ccccc2nc1-[n+]1ccc(Cc2ccccc2)cc1)c1ccc(Br)s1 51.7%, Cc1cccn2c(=O)c3cc(C#N)c(=NC(=O)c4cccnc4)n(CC4CCCO4)c3nc12 (stereo not drawn) 21.1%, CNS(=O)(=O)c1ccc2c(c1)[nH]c(=S)n2C 62.6%, Cc1cccc(N2CCC(NCc3c(C(=O)N4CCCCC4)nc4c(C)cccn34)CC2)c1 29%, O=C1c2ccccc2C(=O)c2c1cccc2N1CCN(CCO)CC1 17.6%, Oc1ccc(N=Cc2sc3ccccc3c2Cl)cc1 32.3%
